From PubChem BioAssay AID1527 (The Scripps Research Institute Molecular Screening Center, 2009)
Hit rate of the full screen: of about 290,000 compounds, about 2,600 (0.9%) were called active.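 Rule for the calls: active = inhibition above the mean of all tested compounds plus 3 SD, cutoff set per screening run (cut at about 7.5% in these data); inactive = the rest.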 The entries come from a sample that favours actives as a whole.

system: VIM-2 metallo-beta-lactamase (Pseudomonas aeruginosa); experiment: inhibition of VIM-2 nitrocefin hydrolysis – biochemical, epi-absorbance readout, Pseudomonas aeruginosa enzyme, primary screen (AID 1527); conditions: purified VIM-2, nitrocefin hydrolysis, epi-absorbance fluorescence; at 5.6 µM; hits give high values;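 note: red hydrolysis product quenches plate fluorescence so inhibitors raise well fluorescence; 0% = enzyme with DMSO and 100% = DMSO without enzyme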

| SMILES | inhibition |
| --- | --- |
| CCOC(=O)N1CCN(C(=O)C2CCN(S(=O)(=O)c3cc(Cl)ccc3OCC)CC2)CC1 | -1.98% (inactive) |
| CCn1cc(S(=O)(=O)c2cccc(C)c2)c(=O)c2cc(F)c(N3CCN(C)CC3)cc21 | 12.1% (active) |
| CCc1ccc(C2N3CC4([N+](=O)[O-])CN2CC([N+](=O)[O-])(C3)C4(C)C)cc1 (stereo not given) | -3.1% (inactive) |
| COc1ccc(OC)c(S(=O)(=O)n2c([N+](=O)[O-])cnc2C)c1 | -2.01% (inactive) |
| CCN1CCN(C(=O)Cn2nc(C)n3c(cc4c(OC)cccc43)c2=O)CC1 | 28.3% (active) |
| O=C(N/C(=C\c1ccc([N+](=O)[O-])cc1)C(=O)N1CCCCC1)c1ccco1 | -3.79% (inactive) |
| Cc1ccc(S(=O)(=O)N(C)C)cc1NC(=O)c1n[nH]c(=O)c2ccccc12 | -0.87% (inactive) |
| CN1CCN(Cc2c(O)ccc3c2oc(=O)c2ccccc23)CC1 | 12% (active) |
| COc1ccc(/C=C2\SC(=S)N(CCC(=O)Nc3ccccn3)C2=O)cc1OC | -0.57% (inactive) |
| Cc1cc(-c2ccc(/C=N/n3cnnc3)o2)c([N+](=O)[O-])cc1C | 41.5% (active) |
| COc1ccc(C(=O)Nc2ccc(C3(C#N)CCCC3)cc2)cc1OC | -1.46% (inactive) |
| CCOc1c(OC)cccc1C(=O)NCC1(c2ccccc2)CCCC1 | -2.24% (inactive) |
| Cc1ccc(C(=O)N/C(=C\c2ccc(F)cc2)C(=O)NCCN2CCOCC2)cc1 | -0.14% (inactive) |
| CCC(=O)N1c2ccc(S(=O)(=O)NCc3ccco3)cc2CC1C (stereo not given) | -0.12% (inactive) |
| Cc1ccc(CNC(=O)C2CCCN2S(=O)(=O)c2ccc3c(c2)C(C)(C)C(=O)N3C)cc1 (stereo not given) | -0.78% (inactive) |
| CN1CCN(C(=O)CCc2ncc(C(F)(F)F)cc2Cl)CC1 | 7.72% (active) |
| COc1cccc(CN(C)CC2CCCN(CCc3ccc(Cl)cc3)C2)c1OC (stereo not given) | -0.31% (inactive) |
| COc1ccccc1N(C)C(=O)c1cc(S(=O)(=O)N2CCc3ccccc32)cn1C | -4.13% (inactive) |
| C=CCOCCN(C)C1=NS(=O)(=O)c2ccccc21 | -0.19% (inactive) |
| COc1cc(CN2CCN(Cc3ccc(C)cc3)CC2)c([N+](=O)[O-])cc1OC | 0.03% (inactive) |
| Cc1ccc(N/N=C2\COC(C)(C)CC2=O)cc1 | -2.64% (inactive) |
| CNc1nc2c(C)cccn2c(=O)c1C=Nc1ccc(OC)cc1 | 4.33% (inactive) |
| CCS(=O)(=O)N1CCC(N2CCN(c3ccccc3)CC2)CC1 | -1.31% (inactive) |
| Fc1ccc(-c2ccc(-c3nn4c(-c5ccco5)nnc4s3)o2)cc1 | -1.72% (inactive) |
| O=C1N=C(N2CCCC2)S/C1=C\c1cccc(Br)c1 | -0.86% (inactive) |
